Only some compounds are listed: those with a hit (about 3.9% of all), similar ones and a draw of the others.
3CLpro inhibitor: SARS-CoV 3CLpro protease inhibitors, primary screen, biochemical, quenched FRET | Replicase polyprotein 1ab (Severe acute respiratory syndrome coronavirus), P0C6X7 | recombinant SARS-CoV 3CLpro, quenched FRET peptide cleavage | inhibition, % at 6 µM | hit rate 0.14% among 290,000 | AID 1706, 2009; in the data active = inhibition above about 12%
Anthrax LF inh2: Bacillus anthracis LF protease inhibitors, primary screen, biochemical, multiplex microsphere, MLPCN library; multiplex microsphere protease cleavage assay; hit rate 0.12% among 360,000; AID 588501, 2011; inhibition, % at 10 µM; Lethal factor (Bacillus anthracis), P15917; also: plate controls were buffer without enzyme for full effect and enzyme alone for no effect
DUSP3 inh: VHR1 phosphatase inhibitors, primary screen, biochemical, absorbance, uHTS; Dual specificity protein phosphatase 3 (Homo sapiens), P51452; recombinant VHR phosphatase, pNPP absorbance; inhibition, % at 13.3 µM; hit rate 0.52% among 290,000; AID 1654, 2009; in the data active = inhibition above about 50%
Target sequence (P51452 whole entry, looked up): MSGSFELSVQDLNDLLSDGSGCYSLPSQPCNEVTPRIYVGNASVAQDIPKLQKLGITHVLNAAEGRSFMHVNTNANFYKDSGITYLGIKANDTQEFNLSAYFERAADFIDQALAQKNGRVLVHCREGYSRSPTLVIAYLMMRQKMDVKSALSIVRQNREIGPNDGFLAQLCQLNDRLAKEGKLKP
BoNT A protease: BoNT/A light chain protease inhibitors, primary screen, biochemical, flow cytometry, MLPCN library. multiplex microsphere protease substrate cleavage. hit rate 0.17% among 360,000. Botulinum neurotoxin type A light chain protease (Clostridium botulinum A str. ATCC 3502). inhibition, % at 10 µM; also: plate controls were buffer without enzyme for full effect and enzyme alone for no effect
Bead autofluor: flagged as autofluorescent in microsphere protease counterscreen | compound autofluorescence counterscreen, microsphere flow cytometry; hits give high values | fluorescence intensity (test concentration not listed) | AID 624483 | hit rate 3.1% among 360,000; in the data active = fluorescence intensity above about 16000; inconclusive = no clear call, values can overlap the other calls
BoNT F protease: BoNT/F light chain protease inhibitors, primary screen, biochemical, flow cytometry, MLPCN library; Botulinum neurotoxin type F light chain protease (Clostridium botulinum); Multiplex microsphere protease cleavage assay; inhibition, % at 10 µM; hit rate 0.22% among 360,000; in the data active = inhibition above about 35%, passing the limit was not always enough; inconclusive = no clear call, values can overlap the other calls; also: plate controls were buffer without enzyme for full effect and enzyme alone for no effect
* = called active by the depositor. Rule as the data show it, unless noted: active = inhibition above about 30%; inconclusive = no clear call, values can overlap the other calls; inactive = below that.

How did CCn1c(=O)c2c(O)cc(=O)oc2c2ccccc21 do in these assays?
3CLpro inhibitor: 0.6; Anthrax LF inh2: 3.0; DUSP3 inh: 24.6; BoNT A protease: inconclusive; Bead autofluor: 22829*; BoNT F protease: -2.5

Results for Cc1cc(C)nc(N2CCCC(C(=O)Nc3ccc4c(c3)OCO4)C2)n1 (stereo not drawn) ?
3CLpro inhibitor: -2.1; Anthrax LF inh2: -1.2; DUSP3 inh: 7.2; BoNT A protease: -1.5; Bead autofluor: 20510*; BoNT F protease: -2.7

Results for CC(=O)c1c(C(C)=O)c(C)n(Cc2ccc3c(c2)OCO3)c1C ?
3CLpro inhibitor: -0.3; Anthrax LF inh2: -0.6; DUSP3 inh: 28.0; BoNT A protease: -7.4; Bead autofluor: 22217*; BoNT F protease: -12.1

What do the screens show for `CCC(C)NC(=O)c1ccc(CS(=O)(=O)Cc2ccc(Cl)cc2)o1` (stereo not drawn)?
3CLpro inhibitor: 3.9; Anthrax LF inh2: -1.8; DUSP3 inh: 32.7; BoNT A protease: -3.5; Bead autofluor: 23433*; BoNT F protease: -6.2

How did CCc1ccc(/C=C2\CN(CC)Cc3c2nc2ccccc2c3C(=O)O)cc1 do in these assays?
3CLpro inhibitor: -2.3; Anthrax LF inh2: 20.3; DUSP3 inh: -4.3; BoNT A protease: 15.0; Bead autofluor: 27805*; BoNT F protease: 9.4

How did COc1ccc(NC(=O)COC(=O)CCc2ccccc2)c(OC)c1 do in these assays?
3CLpro inhibitor: 1.9; Anthrax LF inh2: -2.4; DUSP3 inh: 6.9; BoNT A protease: -0.7; Bead autofluor: 4371; BoNT F protease: 4.0

How did O=C(NCCCNC(=O)c1ccc(Cl)cc1Cl)c1ccccn1 do in these assays?
3CLpro inhibitor: -6.6; Anthrax LF inh2: -6.5; DUSP3 inh: 27.7; BoNT A protease: -1.3; Bead autofluor: 3610; BoNT F protease: 0.8

How did Cc1nc(-c2ccccc2)sc1C(=O)O do in these assays?
3CLpro inhibitor: 5.5; Anthrax LF inh2: 0.1; DUSP3 inh: 1.7; BoNT A protease: 0.1; Bead autofluor: 4649; BoNT F protease: 2.4

How did O=C(OCCNC(=O)c1ccc2ccccc2n1)c1ccc(F)cc1 do in these assays?
3CLpro inhibitor: 7.1; Anthrax LF inh2: 0.8; DUSP3 inh: 39.1; BoNT A protease: inconclusive; Bead autofluor: 16884*; BoNT F protease: -4.6

What do the screens show for `CN(CC(=O)Nc1ccc(F)c(F)c1F)C(=O)CN1C(=O)C2CCCCC2C1=O` (stereo not drawn)?
3CLpro inhibitor: 1.1; Anthrax LF inh2: -0.9; DUSP3 inh: -6.9; BoNT A protease: -1.8; Bead autofluor: 6609; BoNT F protease: -2.4

How did C#CCOC(=O)c1csc2nnsc12 do in these assays?
3CLpro inhibitor: -0.8; Anthrax LF inh2: -3.0; DUSP3 inh: 11.8; BoNT A protease: inconclusive; Bead autofluor: 21747*; BoNT F protease: 2.0

Results for Cc1nc(SCc2cccc(F)c2)[nH]c(=O)c1C#N ?
3CLpro inhibitor: -5.8; Anthrax LF inh2: -3.3; DUSP3 inh: 18.6; BoNT A protease: inconclusive; Bead autofluor: 22061*; BoNT F protease: 4.0

Results for Cc1ccc(NC(=O)N(C2=NCC(C)S2)c2ccccc2)cc1 (stereo not drawn) ?
3CLpro inhibitor: -7.6; Anthrax LF inh2: -9.2; BoNT A protease: inconclusive; Bead autofluor: 19772*; BoNT F protease: -6.7

Results for O=C(Nc1nnc(C2=COCCO2)o1)c1ccc([N+](=O)[O-])cc1 ?
3CLpro inhibitor: -4.1; Anthrax LF inh2: -0.5; DUSP3 inh: 19.2; BoNT A protease: -3.0; Bead autofluor: 6658; BoNT F protease: -7.2

How did Cc1ccc2nc(C3CCN(CC(=O)N4CCCCCC4)CC3)[nH]c2c1 do in these assays?
3CLpro inhibitor: 3.7; Anthrax LF inh2: 4.1; DUSP3 inh: 1.8; BoNT A protease: 0.4; Bead autofluor: 23345*; BoNT F protease: -0.3

Results for c1ccc(-c2nc(NCc3ccco3)c3oc4ccccc4c3n2)cc1 ?
3CLpro inhibitor: -7.6; Anthrax LF inh2: -4.3; DUSP3 inh: 31.5; BoNT A protease: inconclusive; Bead autofluor: 22249*; BoNT F protease: 2.3

What do the screens show for `O=C(Cc1ccc([N+](=O)[O-])cc1)N/N=C/c1ccccc1F`?
3CLpro inhibitor: -3.3; Anthrax LF inh2: -8.5; DUSP3 inh: 7.9; BoNT A protease: -0.9; Bead autofluor: 3854; BoNT F protease: -0.1

What do the screens show for `CCc1nc2ccc(C(=O)NCC3CCCCC3)cn2c1N(C)Cc1nccs1`?
Anthrax LF inh2: -17.2; BoNT A protease: -0.5; Bead autofluor: 4297; BoNT F protease: 4.1

What do the screens show for `COc1ccc(CC(=O)NNC(=O)c2ccc(SCc3cc(F)ccc3F)c([N+](=O)[O-])c2)cc1`?
3CLpro inhibitor: 2.7; Anthrax LF inh2: -0.6; DUSP3 inh: -3.2; BoNT A protease: 0.3; Bead autofluor: 22474*; BoNT F protease: 1.1

Results for Cc1ccc(-c2ccc(=O)n(CC(=O)Nc3cccc(C(=O)N4CCN(C)CC4)c3)n2)cc1 ?
3CLpro inhibitor: 7.3; Anthrax LF inh2: -8.6; DUSP3 inh: -7.7; BoNT A protease: inconclusive; Bead autofluor: 19402*; BoNT F protease: 2.1

Results for O=S(=O)(NCC(Nc1ccc(Cl)cc1)c1ccccc1)c1ccccc1 (stereo not drawn) ?
3CLpro inhibitor: 1.7; Anthrax LF inh2: -3.5; DUSP3 inh: -7.2; BoNT A protease: -6.0; Bead autofluor: 2781; BoNT F protease: -39.7

How did CCN1CCN(C2=CC3=CC(=C(C#N)C#N)CCC3CC2)CC1 (stereo not drawn) do in these assays?
3CLpro inhibitor: -80.8; Anthrax LF inh2: 5.6; DUSP3 inh: -6.4; BoNT A protease: -8.2; Bead autofluor: 30604*; BoNT F protease: 48.4*

Results for O=C(O)c1ccc(NS(=O)(=O)c2ccc(NC(=O)c3ccccc3Cl)cc2)cc1 ?
3CLpro inhibitor: 2.4; Anthrax LF inh2: -2.6; DUSP3 inh: -17.9; BoNT A protease: 0.4; Bead autofluor: 3422; BoNT F protease: -5.8

Results for COc1nc(OC)nc(N2CCC(C(=O)Nc3cccc4ccccc34)CC2)n1 ?
3CLpro inhibitor: 0.2; Anthrax LF inh2: -2.8; DUSP3 inh: 18.9; BoNT A protease: -1.8; Bead autofluor: 23395*; BoNT F protease: -3.8

How did Cc1ccc(S(=O)(=O)c2nc(S(C)(=O)=O)sc2N2CCC(C)CC2)cc1 do in these assays?
3CLpro inhibitor: 2.3; Anthrax LF inh2: 4.5; DUSP3 inh: 10.7; BoNT A protease: 7.3; Bead autofluor: 4396; BoNT F protease: 13.6

Screening results: PubChem BioAssay, several laboratories
